Test results taken from paper PMC4336329 (PLoS ONE, 2015).
Hit rate of the full screen: of about 310,000 compounds, about 14,000 (4.5%) showed an effect of 50% or more. Effects have a minus sign here. The full list was thinned out, with strong results kept by preference.

Biological target: human ether-à-go-go-related gene (hERG) potassium channel (human, UniProt Q12809)
Assay: primary screen, population patch clamp on CHO cells stably expressing hERG; higher = less effect of the substance
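Note: peak tail current of the secondary pulse compared with the same well before compound.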

human ether-à-go-go-related gene (hERG) potassium channel, sequence (Q12809 whole entry, looked up): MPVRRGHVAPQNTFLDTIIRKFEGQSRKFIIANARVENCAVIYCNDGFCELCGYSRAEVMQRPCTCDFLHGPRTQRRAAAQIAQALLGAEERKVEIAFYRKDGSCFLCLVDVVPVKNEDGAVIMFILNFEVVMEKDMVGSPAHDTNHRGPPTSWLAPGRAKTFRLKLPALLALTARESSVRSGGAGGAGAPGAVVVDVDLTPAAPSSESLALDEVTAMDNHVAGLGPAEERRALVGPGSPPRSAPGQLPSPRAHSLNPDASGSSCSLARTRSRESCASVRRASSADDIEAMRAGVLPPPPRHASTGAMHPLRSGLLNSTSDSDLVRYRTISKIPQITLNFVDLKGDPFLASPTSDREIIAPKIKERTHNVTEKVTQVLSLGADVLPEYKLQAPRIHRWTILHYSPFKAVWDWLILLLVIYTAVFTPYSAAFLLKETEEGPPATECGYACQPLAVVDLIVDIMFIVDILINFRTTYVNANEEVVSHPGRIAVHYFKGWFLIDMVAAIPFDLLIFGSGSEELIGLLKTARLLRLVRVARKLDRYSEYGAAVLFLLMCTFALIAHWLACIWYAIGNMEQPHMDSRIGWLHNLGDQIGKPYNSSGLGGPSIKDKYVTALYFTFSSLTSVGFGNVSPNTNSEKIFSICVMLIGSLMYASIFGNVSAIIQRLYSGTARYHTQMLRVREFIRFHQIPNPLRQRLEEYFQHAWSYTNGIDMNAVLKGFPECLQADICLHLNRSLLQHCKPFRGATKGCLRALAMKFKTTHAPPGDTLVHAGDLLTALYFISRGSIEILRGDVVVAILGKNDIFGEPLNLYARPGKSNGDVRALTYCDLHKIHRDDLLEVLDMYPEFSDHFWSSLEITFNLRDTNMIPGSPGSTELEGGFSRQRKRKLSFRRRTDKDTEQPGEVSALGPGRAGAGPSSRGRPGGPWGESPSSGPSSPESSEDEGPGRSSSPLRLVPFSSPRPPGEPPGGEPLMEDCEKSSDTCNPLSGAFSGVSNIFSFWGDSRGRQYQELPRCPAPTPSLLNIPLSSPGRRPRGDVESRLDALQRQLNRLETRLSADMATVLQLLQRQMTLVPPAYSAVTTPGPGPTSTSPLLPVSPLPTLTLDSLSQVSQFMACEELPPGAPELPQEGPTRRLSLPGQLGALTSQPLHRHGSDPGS

Compound | hERG current change (%, negative = inhibition) at 10uM [%]
COc1cccc(CN(C)Cc2nc3cc(C(F)(F)F)ccc3c(=O)[nH]2)c1 | -3.19
CCOc1cc2c(cc1OCC)-n1cccc1C(c1cccc(F)c1)NC2.Cl (centres unmarked) | -14.8
O=C(CN1CCCCC1)Nc1ccccc1 | -1.04
O=C(c1ccccc1F)N1CCN(c2ccc([N+](=O)[O-])c(NCc3cccnc3)c2)CC1 | -45.5
Cc1nc(NCc2ccc(S(N)(=O)=O)cc2)c2c(C)c(C)sc2n1 | 2.83
O=C1c2ccccc2C(=O)N1CCCCN(C(=O)c1cc([N+](=O)[O-])cc([N+](=O)[O-])c1)c1ccc(Cl)cc1 | 5.87
COCCNC(=O)c1cn(C)c2ccc(S(=O)(=O)N3CCCCC3)cc2c1=O | 11.1
COc1cc(CCC(=O)Nc2ccc(C)c(S(=O)(=O)N3CCCCCC3)c2)cc(OC)c1OC | -6.5
N=c1c(C(=O)NCc2ccc3c(c2)OCO3)cc2c(=O)n3ccccc3nc2n1Cc1cccnc1 | -80.4
O=C(NC(=O)c1ccccc1F)Nc1nc(-c2cccs2)cc(C(F)(F)F)n1 | 4.49
O=C(CN1CCN(C(=O)C2CCCO2)CC1)Nc1ccc(F)cc1 (centres unmarked) | -66.1
CCCCn1c2c(c(=N)c3c1CCC3)CCC2.I | -2.48
CCOc1ccc(C(=O)N/N=C(\c2ccccc2)c2ccccn2)cc1 | -27
O=C(N/N=C/c1ccc(Cl)c([N+](=O)[O-])c1)c1cc(-c2ccccc2)nc2ccccc12 | 17.1
CCCN(C(=O)c1c(-c2ccccc2)noc1C)c1c(N)n(Cc2ccccc2)c(=O)[nH]c1=O | 1.43
COC(=O)C1=NN(c2cccc(C)c2)C2C(=O)N(c3ccccc3OC)C(=O)C12 (centres unmarked) | -4.79
CCOc1ccc(NC(=O)CN(C)C(=O)CC(NC(=O)c2ccccc2)c2ccccc2)cc1OCC (centres unmarked) | -51.9
O=C(NCCN1CCCCC1)Nc1ccc([N+](=O)[O-])cc1 | -41.4
COc1ccc(-c2cc(C(=O)NCc3cn(C)nc3C)c3ccccc3n2)cc1OC | 2.61
COc1ccc(OCCNC(=O)/C=C/c2ccc([N+](=O)[O-])cc2)cc1 | -64.7
CCN(CC)S(=O)(=O)c1ccc2c(c1)nc(SCC(=O)N1CCCCCC1)n2-c1ccc(OC)cc1 | -21
CC(OC(=O)CCCOc1ccccc1)C(=O)NC(N)=O (centres unmarked) | 9

Compound | hERG current change (%, negative = inhibition) at 10uM [%]
COc1ccc(-c2c(NC(=O)c3ccco3)oc3ccc(Cl)cc3c2=O)cc1 | 19.7
O/N=C1/C2C3CC4C5C3C1C5C1(OCCO1)C42 (centres unmarked) | 4.44
CCCc1nnc(NC(=O)CCC(=O)N2CCN(C3c4ccccc4-c4ccccc43)CC2)s1 | -3.76
Fc1ccc(Cn2nnnc2C(c2cccs2)N2CCCCCC2)cc1 (centres unmarked) | -11.2
COc1cccc(CCNCc2ccc(SC)cc2)c1.O=C(O)C(=O)O | -67.7
Cc1cccnc1NC(=O)c1ccc(S(=O)(=O)N2CCC(C)CC2)cc1 | -12.3
Cc1ccccc1CC1(CO)CCCN(C(=O)c2cc(-c3ccccc3)no2)C1 (centres unmarked) | 2.91
CCSc1nnc([C@H](Cc2c[nH]c3ccccc23)NC(=O)OC(C)(C)C)o1 | -21.5
Cc1cc(C(C)(C)C)ccc1OCCCCN1CCCC1 | -40
Cc1ccccc1CC1(CO)CCCN(Cc2nc(-c3cccs3)oc2C)C1 (centres unmarked) | -61.1
COc1nnc(-c2ccc(C)cc2)c2ccccc12 | 5.93
CCN(CC)CCN=Cc1c(O)n(Cc2ccccc2)c(=O)[nH]c1=O [14739636] | -31.3
CN1CCN(CCC(=O)Nc2cccc(F)c2)CC1 | -1.22
COc1cccc(-n2ccnc2SCC(=O)N2CCCc3ccccc32)c1 | -10
COc1cccc(NC(=O)CN(C)C(C)C(=O)Nc2ccc(C#N)cc2)c1 (centres unmarked) | -59.3
O=C(Nc1cccc(O)c1)c1cc(-c2ccc3c(c2)OCO3)on1 | 11.3
CC(C)CNS(=O)(=O)c1ccc(OCC(=O)NCC2CCCO2)c(Cl)c1 (centres unmarked) | -4.3
O=C(CN1CCN(c2ccc(C(F)(F)F)cn2)CC1)NCc1ccc2c(c1)OCO2 | -65.3
COc1ccc(CN(C)C2CCN(C)CC2)cc1OC | 21.8
CCc1nnc(NC(=O)CSc2nnc(COc3ccccc3C)o2)s1 | 15.2
Oc1ccc(-c2csc(NCc3ccco3)n2)cc1 | -10.2
O=C(CCc1ccccc1)NCC(c1ccco1)N1CCc2ccccc21 (centres unmarked) | -56.2

Compound | hERG current change (%, negative = inhibition) at 10uM [%]
CCOc1nc(Nc2ccc(F)cc2)nc(N2CCN(c3ccc(OC)cc3)CC2)n1 | -14.7
Cl.Clc1ccc(CSC2=NCCCN2)cc1Cl | -18.2
Cl.OCCN(CCO)CC(O)COc1ccc2c(c1)OCO2 (centres unmarked) | 2.18
C#CCOc1ccccc1CNC1CCN(Cc2ccccc2)CC1.O=C(O)C(=O)O | -29.3
Cc1nn(C)c(C)c1NC(=O)/C(C#N)=C\N(C)C | 12.6
CCCN1CCC(=NNC(=O)CSc2cc(C)c(Br)cc2C)CC1 | -28
c1ccc(-c2nc3ccccc3s2)nc1 | 4.67
C=CCn1c(O)c(N=NC(=O)CNC(=O)/C=C/c2ccco2)c2ccccc21 | -58.2
O=C(NCc1cccnc1)C1CCN(S(=O)(=O)c2cccc(C(F)(F)F)c2)CC1 | 2.69
CCOC(=O)c1nc(Nc2cc(Cl)ccc2OC)c2ccccc2n1 | 6.83
COc1ccc(-c2ccnc3c(C#N)cnn23)cc1 | 6.06
CCOC(=O)C1CCN(C(=O)Cc2ccc(-c3ccccc3)cc2)CC1 | -57.7
COc1cc(C(=O)N2CCN(C(=O)C(Cc3cc(C)ccc3C)NC(C)=O)CC2)cc(OC)c1OC (centres unmarked) | -14.4
CCC1CCC(N2CCN(c3ccccc3F)CC2)CC1 (centres unmarked) | -22.2
O=C(NCCCn1ccnc1)c1cn(-c2ccccc2)nc1-c1ccc(F)cc1 | -64
COc1ccccc1N1CCN(C2CCN(C(=O)c3cccc(F)c3)CC2)CC1.O=C(O)C(=O)O | -33.1
O=C(c1ccco1)N1CCN(C(=O)c2ccc(CS(=O)c3cccc(Cl)c3)o2)CC1 (centres unmarked) | -14
O=C1NC2(CCCCC2)C(=O)N1/N=C/c1ccc(O)cc1O | -16.7
CSc1ccc(S(=O)(=O)NCC(=O)OCC(=O)N2CCCC2=O)cc1[N+](=O)[O-] | -9.51
CCOC(=O)N1C=CC=C[C@@H]2[C@@H](N3C(=O)c4ccccc4C3=O)C(=O)N21 | 0.941
CSc1ccc(CCNC(=O)C2CCCN(c3ncnc4c3nc3n4CCCCC3)C2)cc1 (centres unmarked) | -61.8
C/C(=N\NC(=S)Nc1ccc(F)cc1)C1CC1 | -26.7

Compound | hERG current change (%, negative = inhibition) at 10uM [%]
O=C(CSc1nnc(-c2ccccc2)n1-c1ccc(Cl)cc1)N/N=C/c1ccco1 | -55
Cc1ccc(-c2noc(CN3CCN(c4ccccc4F)CC3)n2)cc1 | 8.71
COc1ccccc1N1CCN(C(=O)COc2ccc(S(=O)(=O)NC(C)C)cc2)CC1 | -4.64
CC(C)NC(=O)Cn1c(SCC(=O)c2ccc(F)cc2)nc2ccccc21 | 6.27
COc1ccc2sc(N(CCCN(C)C)C(=O)c3ccc(S(=O)(=O)N(C)Cc4ccccc4)cc3)nc2c1.Cl | -16.4
c1cnc2ccc(C(c3nnnn3C3CCCCC3)N3CCCCC3)cc2c1 (centres unmarked) | -15.6
CCOC(=O)C1(Cc2cccc(OC)c2)CCN(C2CCOCC2)CC1 | -68.7
Cc1ccccc1C1CC(c2ccc(Br)cc2)Nc2nc(N)nn21 (centres unmarked) | -52.3
Cn1c(CSc2nc3ccccc3s2)nnc1SCC(=O)NCc1cccnc1 | -5.4
Br.COc1ccc(-c2nc3n(c2C)CCC3)cc1 | -6.52
CCOC(=O)c1ccc2c(c1)n(CC)c(/C=C/Nc1ccccc1)[n+]2CC.[I-] | -80
CCn1c(SCC(=O)N/N=C(\C)c2ccncc2)nnc1-c1ccc(C)cc1 | -20.6
O=C(Cc1cccs1)N1CCC(c2nc3c(nnn3Cc3ccccc3)c(=O)[nH]2)CC1 | -56
COCCCNC(=O)c1ccc2c(c1)nc(C)n2-c1cccc(C)c1 | 6.05
CC(C)(C)c1ccc(OCC(=O)Nc2ccncc2)cc1 | 8.71
Cc1oc(-c2ccc(Cl)cc2)nc1CS(=O)CC(=O)NC1CC1 (centres unmarked) | 8.75
Cc1ccc(C(=O)NC(=S)NCCN2CCOCC2)cc1 | 23.3
O=C(Cn1nc(C(=O)O)c2ccccc2c1=O)NCC1CCCO1 (centres unmarked) | 20
Cc1nn2c(NCCCn3ccnc3)cc(C(C)C)nc2c1-c1ccccc1 | -23.5
O=c1c(-c2ccc(Br)cc2)coc2c(CN3CCOCC3)c(O)ccc12 | -20.7
